The record followed here is PubChem BioAssay (NCI).

Among the test systems are NCI-H23 lung; NCI-H226 lung; NCI-H322M lung; HOP-62 NSCLC; NCI-H460 lung; HOP-92 NSCLC; NCI-H522 lung; 786-0 renal; COLO 205 colon; A549/ATCC NSCLC.
Experiment in all cases: NCI-60 one-dose screen, 48 h (100 = growth as untreated, 0 = no growth, -100 = all killed)
What all share (conditions): 10 µM unless noted

Several values for one entry are separate records, joined by “and”; a condition that tells them apart may be missing. Identical values can stand only once. About 83,000 compounds went through this panel and 20% of them were active in at least one assay; those are over-represented in the sample as a whole.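 Single-dose data. Exposure time 48 hours. Values below 10 considered active.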 Values without a mark were called inactive. Activity calls are given as the source filed them.

As for `Nn1c(-c2ccc(Cl)cc2)nc2c(-c3ccc(Cl)cc3)nc3ccc(Cl)cc3c2c1=O`, the growth is 56.3% in the test on NCI-H23 lung; 1.77% (active) in the test with NCI-H226 lung; 35.3% in the test with NCI-H322M lung; -78.2% (active) in the test with HOP-62 NSCLC; -63.2% (active) in the test on NCI-H460 lung; 27.4% with HOP-92 NSCLC. The growth with NCI-H522 lung is 48.9%; in the test with 786-0 renal, -65.3% (active); with COLO 205 colon, 22.3%.
On to `CCN(CC)CC(=O)Nc1ccc2ncnc(Nc3ccc(Oc4cccc(F)c4)c(Cl)c3)c2c1`, for which the growth is 74.9% in the test on NCI-H23 lung; 87.6% in the test with NCI-H226 lung; 65.6% with NCI-H322M lung; 80.4% in the test on HOP-62 NSCLC; 36.9% with NCI-H460 lung; 39.5% with HOP-92 NSCLC. For the same compound, the growth was 64.6% in the test on NCI-H522 lung, 55.7% in the test on A549/ATCC NSCLC, 59.7% in the test with 786-0 renal and 68.8% with COLO 205 colon.
Consider `O=C1C(Nc2ccc(Cl)cc2)=C(I)C(=O)c2ncccc21`, for which the growth in the test with NCI-H23 lung was 9.7% (active); with NCI-H226 lung it was 88.4%; in the test with NCI-H322M lung, 64.3%; in the test on HOP-62 NSCLC, 48.1%; with NCI-H460 lung, 17.5%; in the test with HOP-92 NSCLC, -90.4% (active). In addition, the growth with NCI-H522 lung was -58.7% (active); in the test with A549/ATCC NSCLC, 35.5%; with 786-0 renal, 26.1%; in the test with COLO 205 colon it was -45.9% (active).
`CCNC(=S)n1nc(SC)c(C(=O)OCC)c1N`: the growth was 93.3% in the test with NCI-H23 lung; 91.9% in the test on NCI-H226 lung; 91.8% with NCI-H322M lung; 86.7% with HOP-62 NSCLC; 106% in the test with NCI-H460 lung; 110% in the test with HOP-92 NSCLC. The growth is 89.9% in the test with NCI-H522 lung, 107% with A549/ATCC NSCLC, 98.6% with 786-0 renal and 107% with COLO 205 colon.
`O=C(Nc1cc(C(F)(F)F)cc(C(F)(F)F)c1)c1cc(Cl)ccc1O`: the growth in the test with NCI-H23 lung was -25.2% (active) and -11.5% (active); with NCI-H226 lung, -27.9% (active); with NCI-H322M lung, -3.01% (active) and 1.1% (active); with HOP-62 NSCLC, -27.3% (active) and -3.41% (active); in the test with NCI-H460 lung, 0.0882% (active) and 2.21% (active); with HOP-92 NSCLC, -19.6% (active) and -14.1% (active). The growth was -45.5% (active) and -23% (active) in the test on NCI-H522 lung; -7.9% (active) and 5.51% (active) in the test with A549/ATCC NSCLC; -41.1% (active) and -48.8% (active) in the test with 786-0 renal; -83.1% (active) and -64.5% (active) in the test with COLO 205 colon.
`Nc1nc2c(s1)CCc1cn(S(=O)(=O)c3ccccc3)cc1-2`: the growth in the test with NCI-H23 lung was 94.5% and 104%; in the test with NCI-H226 lung it was 82.9%; in the test with NCI-H322M lung, 93.7% and 114%; in the test on HOP-62 NSCLC, 91.5% and 112%; in the test with NCI-H460 lung, 95.1% and 101%; in the test on HOP-92 NSCLC, 63.3%. Moreover, the growth is 82.4% and 92.9% in the test on NCI-H522 lung; 78.5% and 101% in the test on A549/ATCC NSCLC; 92.7% and 104% in the test with 786-0 renal; 106% and 108% with COLO 205 colon.
Regarding `OCCN1CCN(c2cc(-c3cccc(OC(F)(F)F)c3)nc3ccc(N4CCCC4)cc23)CC1`, the growth in the test on NCI-H23 lung was 74.4%; in the test on NCI-H226 lung, 70.1%; in the test on NCI-H322M lung, 80%; with HOP-62 NSCLC, 48.4%; in the test on NCI-H460 lung, 11.3%; in the test with HOP-92 NSCLC it was 34.1%. For the same compound, the growth with NCI-H522 lung was 66.4%; in the test on A549/ATCC NSCLC, 36.2%; in the test on 786-0 renal, 63.1%; with COLO 205 colon, -18.8% (active).
On to `COC(=O)[C@H]1Cc2c([nH]c3ccccc23)[C@@H](c2cccs2)N1`, for which the growth is 104% in the test on NCI-H23 lung; 98.3% with NCI-H226 lung; 100% in the test with NCI-H322M lung; 102% in the test with HOP-62 NSCLC; 105% in the test on NCI-H460 lung; 105% with HOP-92 NSCLC. In addition, the growth with NCI-H522 lung was 78.9%; in the test with A549/ATCC NSCLC, 103%; with 786-0 renal, 91.4%; in the test on COLO 205 colon, 131%.
As to `COc1ccc(CCNC(=O)COc2cc3c(Nc4ccc(F)c(Cl)c4)ncnc3cc2OC)cc1OC`, the growth was 92.5% in the test on NCI-H23 lung; 98.5% in the test on NCI-H226 lung; 27.3% with NCI-H322M lung; 95.7% in the test on HOP-62 NSCLC; 95.7% in the test on NCI-H460 lung; 87.9% in the test with HOP-92 NSCLC. The growth in the test with NCI-H522 lung is 70.2%; in the test with A549/ATCC NSCLC it was 84.8%; with 786-0 renal, 89.4%; with COLO 205 colon it was 102%.
`C=C(CN1CC=CCC1)[C@@H]1CC[C@]2(COC(C)=O)CC[C@]3(C)[C@H](CC[C@@H]4[C@@]5(C)CC[C@H](O)C(C)(C)[C@@H]5CC[C@]43C)[C@@H]12`: the growth in the test on NCI-H23 lung was 102%; with NCI-H226 lung, 92.5%; in the test on NCI-H322M lung it was 114%; with HOP-62 NSCLC it was 107%; with NCI-H460 lung it was 96.3%; with HOP-92 NSCLC, 92.7%. Also, the growth in the test on NCI-H522 lung is 95%; in the test on A549/ATCC NSCLC it was 95.3%; in the test on 786-0 renal, 103%; with COLO 205 colon it was 105%.
Turning to `CCN1CCN(C(=O)[C@]23CC[C@@H](C)[C@H](C)[C@@H]2C2=CC[C@@H]4[C@@]5(C)CCC(=O)C(C)(C)[C@@H]5CC[C@@]4(C)[C@]2(C)CC3)CC1`, the growth in the test with NCI-H23 lung is 21.4%; in the test on NCI-H226 lung, 35.7%; in the test on NCI-H322M lung, 10.2%; with HOP-62 NSCLC, 9.82% (active); in the test on NCI-H460 lung it was -55.1% (active); in the test with HOP-92 NSCLC, -5.58% (active). Further, the growth in the test with NCI-H522 lung is -53.4% (active); with A549/ATCC NSCLC, 19.9%; in the test with 786-0 renal, -40.1% (active); with COLO 205 colon, -50.9% (active).
Turning to `COc1cc2nc3cc([N+](=O)[O-])ccc3c(NCCNCC(C)(C)O)c2cc1OC`, the growth in the test with NCI-H23 lung is -34.1% (active); in the test on NCI-H226 lung it was -4.58% (active); with NCI-H322M lung, -3.78% (active); in the test with HOP-62 NSCLC, -23% (active); with NCI-H460 lung it was -38.7% (active); in the test on HOP-92 NSCLC, -45.6% (active). Besides, the growth was -40.3% (active) with NCI-H522 lung, -9.76% (active) in the test on A549/ATCC NSCLC, 2.27% (active) with 786-0 renal and -70.1% (active) with COLO 205 colon.
